Most compounds without a hit are left out; they make up all but 6.6% or so of the library.
BoNT-F LC inh: BoNT/F light chain protease inhibitors, primary screen, biochemical, flow cytometry, MLPCN library | Botulinum neurotoxin type F light chain protease (Clostridium botulinum) | Multiplex microsphere protease cleavage assay | inhibition, % at 10 µM | actives 0.22% (n = 360,000) | AID 588497, 2011; in the data active means inhibition above about 35%, passing the limit was not always enough; inconclusive means no clear call, values can overlap the other calls
Mtb FBA inh: Mtb FBA enzyme inhibitors, primary screen, biochemical, fluorescence, strain H37Rv. Fructose-bisphosphate aldolase (Mycobacterium tuberculosis (strain ATCC 25618 / H37Rv)), …. purified M. tuberculosis FBA, fluorescence read-out. inhibition, % at 1 µM. actives 2.3% (n = 360,000). AID 588726, 2011; in the data active means inhibition above about 27%
Autofluor counter: counter-screen for toxin protease inhibitors: compound fluorescence; compound autofluorescence counterscreen, microsphere flow cytometry; active compounds read high; fluorescence intensity (test concentration not listed); actives 3.1% (n = 360,000); in the data active means fluorescence intensity above about 16000; inconclusive means no clear call, values can overlap the other calls
GDH-TPI counter: GDH-TPI coupling enzyme inhibitors, primary screen, artefact control for M. tuberculosis FBA inhibitor project, biochemical, absorbance, full deck. GDH-TPI coupled enzyme counterscreen, NADH absorbance. actives 1.2% (n = 360,000). AID 588335, 2011. inhibition, % at 4.8 µM; in the data active means inhibition above about 30%
Anthrax LF inh2: Bacillus anthracis LF protease inhibitors, primary screen, biochemical, multiplex microsphere, MLPCN library; inhibition, % at 10 µM; actives 0.12% (n = 360,000); multiplex microsphere protease cleavage assay
BoNT A protease: BoNT/A light chain protease inhibitors, primary screen, biochemical, flow cytometry, MLPCN library; inhibition, % at 10 µM; multiplex microsphere protease substrate cleavage; Botulinum neurotoxin type A light chain protease (Clostridium botulinum A str. ATCC 3502); actives 0.17% (n = 360,000); AID 588499, 2011
Hits are given with their value; – = inactive; ? = inconclusive; · = no result given; + = active, no number; ! = a repeat was not active. Unless noted, no stated cut-off is given here; in the data, active means inhibition above about 30%; inconclusive means no clear call, values can overlap the other calls; inactive means below that.

SMILES | BoNT-F LC inh | Mtb FBA inh | Autofluor counter | GDH-TPI counter | Anthrax LF inh2 | BoNT A protease
Oc1c(Br)cc(/C=N/n2c(-c3ccccc3)n[nH]c2=S)cc1Br | ? | – | – | 31 | – | –
Cc1nc(-c2cccnc2)sc1C(=O)Nc1ccc(Cl)cc1 | – | – | – | – | – | –
CCCc1cc(=O)[nH]c(SCC(=O)Nc2ccc(OCc3ccccc3)cc2)n1 | – | – | – | – | – | –
O=C(CSc1ncnc2nc[nH]c12)N1CCN(c2ccc(Cl)cc2)CC1 | – | – | 16576 | – | – | –
COC(=O)c1ccc(Cl)c(NC(C)=O)c1 | – | – | 21958 | – | – | ?
O=C(NCCc1ccccc1)c1nc2ncccn2n1 | – | – | – | – | – | –
O=C(OCC(=O)N1CCOCC1)c1ccc(O)cc1 | – | + | – | – | – | –
CCCCOC(=O)CNc1n[nH]c(=S)[nH]c1=O | – | – | 21415 | – | – | ?
O=c1oc2cc(O)ccc2cc1-c1nc2ccccc2o1 | – | + | – | · | – | –
Cc1cc(C(=O)Nc2ccccc2C(F)(F)F)no1 | – | – | 24116 | – | – | ?
COc1ccc(NC(=O)/C(=C\c2ccc(OC)c(OC)c2)NC(=O)c2ccco2)cc1 | – | – | – | 36.6 | – | –
COc1ccc(S(=O)(=O)N2CCC[C@H]2C(=O)N2CCC[C@H]2C(=O)NCc2ccncc2)cc1C | – | · | – | · | – | –
Clc1ccc(-c2nnc3c4ccccc4nc(N4CCOCC4)n23)cc1Cl | – | – | 21865 | – | – | ?
Cc1ccccc1OCCCN1CCCC1 | – | – | 17560 | – | – | ?
CC(C)(C)c1ccc(C(=O)N2CCC(C(=O)c3ccccc3)CC2)cc1 | – | – | – | – | – | –
O=C(Nc1ccc(Cl)cc1)C(c1ccccc1)N(CCO)CCO (stereo not drawn) | – | – | 20747 | – | – | –
CCSc1nnc(NC(=O)c2cc(C)on2)s1 | – | – | – | – | – | –
COC(=O)CC1=C(C(=O)OC)C2(C(=O)Nc3c(C)cccc32)C(C#N)=C(N)O1 (stereo not drawn) | – | – | 20727 | – | – | ?
O=C(NCCNC(=O)c1ccccc1Cl)c1ccco1 | – | – | – | – | – | –
O=C(Cn1nc2ccccc2n1)N/N=C/c1ccc(F)cc1 | · | – | · | – | · | ·
COC(=O)c1sc(S(=O)(=O)Nc2c(C)nn(C)c2C)c(C(=O)OC)c1C | – | – | – | – | – | –
Cc1nc(-c2cccnc2)sc1C(N)=O | – | – | 16867 | – | – | –
Cc1cccn2c(=O)nc(SCC(=O)N3CCCC3)nc12 | – | – | ? | – | – | –
Cc1ccc(CN2CCCC2(C)C(=O)NC(C)C)cc1 (stereo not drawn) | – | – | – | – | – | –
COc1ccc(-n2c(O)cnc2Nc2nc(C)cc(C)n2)cc1OC | – | – | – | – | – | –
SMILES | BoNT-F LC inh | Mtb FBA inh | Autofluor counter | GDH-TPI counter | Anthrax LF inh2 | BoNT A protease
CC1CN(C(=O)C(c2ccccc2)c2ccccc2)CC(C)O1 (stereo not drawn) | – | – | 25891 | – | – | –
COc1cc(/C=C2/C(=O)N(c3ccc([N+](=O)[O-])cc3)N=C2N2CCOCC2)ccc1O | – | – | – | 38.8 | – | –
CCN(CC)C(=O)c1cncc(C(=O)N(CC)CC)c1-c1ccccc1 | – | – | 20311 | – | – | –
CC(C)(C)C(=O)NC(=C(Cl)Cl)P(=O)(O)O | – | – | 24171 | – | – | –
Cc1cc(C(=O)Nc2nc3c(s2)CCCC3)cs1 | – | – | 16226 | – | – | –
O=C(c1ccco1)N1CCN(C(=O)c2ccco2)CC1 | – | – | – | · | – | –
CC(C)[C@H](NC(N)=O)C(=O)Nc1cccc(S(=O)(=O)N2CCOCC2)c1 | – | – | – | – | – | –
CCc1c(C)nc2ncnn2c1NCCc1ccc(OC)c(OC)c1 | – | – | 18500 | – | – | –
CCOC(=O)c1c(C)[nH]c(C)c1C(=O)CSc1nnc(-c2ccco2)n1Cc1ccccc1 | – | – | – | – | – | –
Cc1cccc(Nc2ncc3c(n2)CC(C)CC3=O)c1 (stereo not drawn) | – | – | – | 36 | – | –
O=C(NCCCNCc1ccccc1)c1ccccn1 | – | – | 24330! | – | – | –
Cc1cccc(-n2c(O)c(C=NC3CCS(=O)(=O)C3)c3ccccc3c2=O)c1C (stereo not drawn) | ? | – | – | 31 | – | –
COC(=O)C(C)Oc1ccc2cc(-c3ccccc3)c(=O)oc2c1 (stereo not drawn) | – | + | – | – | – | –
O=c1[nH]c2cc3c(cc2cc1CN(CCO)S(=O)(=O)c1ccccc1)OCCO3 | – | – | – | 37 | – | –
COc1cc(NC(=O)CSc2nnc3n2C(C)(C)Cc2ccccc2-3)cc(OC)c1 | – | – | 16774 | – | – | –
COC(=O)Cc1c(C)c2ccc(OCC(=O)N3CCOCC3)cc2oc1=O | – | 123.3 | – | – | – | –
Cc1ccc(CC(CC(=O)O)C(=O)NC2CCCCC2)cc1 (stereo not drawn) | – | – | 22833 | – | – | –
COc1ccccc1/C=C/CN1CCOCC1 | – | – | 22191 | – | – | –
COc1ccc(C(=O)Nc2ncc3c(n2)CC(C)CC3=O)cc1 (stereo not drawn) | – | – | – | – | – | –
CCOC(=O)C(Sc1nnc2c3ccccc3n(CC)c2n1)C(=O)OCC | – | – | 16233 | – | – | –
CN(C)S(=O)(=O)c1ccc2nc(NC(=O)c3cccs3)sc2c1 | – | – | 21214 | – | – | –
CC[C@@H]1CC2=C(C(=O)OC(C)(C)O2)[C@@H](c2ccc(Cl)cc2)O1 | – | · | – | · | – | –
COc1ccccc1Oc1cc(C#N)c(C#N)cc1-n1nnc2ccccc21 | – | – | 22329 | – | – | –
Cc1sc2nc(CN3CCOCC3)nc(NS(=O)(=O)c3cc(Cl)ccc3Cl)c2c1C | – | – | – | – | – | –
CCCc1nc2oc3c(OC)ncnc3c2c2c1COC(C)(C)C2 | – | – | 19420 | – | – | –
Cn1c(=O)c2c(nc(N/N=C/c3ccncc3)n2Cc2ccccc2)n(C)c1=O | ? | – | – | 58.6 | – | –
COc1ccc(S(=O)(=O)N(C)C[C@H]2Oc3c(NC(=O)NC(C)C)cccc3C(=O)N([C@H](C)CO)C[C@@H]2C)cc1 | – | – | – | – | – | –
